# In all, about 33,000 sequences were measured (“E-score (-0.5 to 0.5)”: median about -0.016, highest 2% from about 0.31 on). This is one part of a sample in which the highest values are shown more often than they occur.
# Molecular target: Cst6 (UniProt P40535)
# Assay: PBM E-score (8-mer binding enrichment) (E-score (-0.5 to 0.5)); higher = stronger / more preferred TF binding
# Conditions: protein concentration: 200 nM; construct: GST-DNA-binding domain
# Description: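 Universal 'all 10-mer' protein binding microarrays (Agilent AMADID 015681) probed with GST-tagged S. cerevisiae TFs (full-length or DBD) made by in vitro transcription/translation (PURExpress), about 100-200 nM. Bound TF was detected with fluorescent anti-GST. Each ungapped 8-mer (which stands for itself and its reverse complement) is scored by the PBM enrichment score (E-score), a modified Wilcoxon-Mann-Whitney statistic from -0.5 to +0.5, computed with the Universal PBM Analysis Suite. Scale: above 0.35 generally sequence-specific binding.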
# Sequence of UniProt P40535 (P40535 whole entry): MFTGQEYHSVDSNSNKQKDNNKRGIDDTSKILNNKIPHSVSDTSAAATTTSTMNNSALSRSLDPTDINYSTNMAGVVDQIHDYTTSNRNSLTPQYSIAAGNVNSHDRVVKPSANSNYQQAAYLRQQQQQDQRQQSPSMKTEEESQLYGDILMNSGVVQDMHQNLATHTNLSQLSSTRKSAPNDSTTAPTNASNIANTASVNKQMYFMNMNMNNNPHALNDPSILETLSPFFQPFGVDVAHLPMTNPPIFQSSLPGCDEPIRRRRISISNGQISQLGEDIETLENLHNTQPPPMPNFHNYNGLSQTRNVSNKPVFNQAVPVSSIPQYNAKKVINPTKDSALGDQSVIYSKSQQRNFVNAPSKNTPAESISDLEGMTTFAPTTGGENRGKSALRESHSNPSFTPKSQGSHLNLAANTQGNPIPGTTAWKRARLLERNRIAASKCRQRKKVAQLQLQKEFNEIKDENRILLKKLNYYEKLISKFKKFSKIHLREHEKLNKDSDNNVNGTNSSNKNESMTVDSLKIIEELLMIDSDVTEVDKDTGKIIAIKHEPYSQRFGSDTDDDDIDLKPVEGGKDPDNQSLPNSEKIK
row,Sequence,PBM E-score
1,AGTCATGA,0.124
2,GATGTCAC,0.448
3,CACGTCAG,0.449
4,CTGATGGA,-0.0729
5,CCGGTGAA,0.0804
6,GGACGTAA,0.279
7,ATGTTGAA,0.104
8,CTATCATA,0.14
9,AAGAACAA,0.327
10,CTGACGTA,0.489
11,AATGACAA,0.267
12,AATTATCC,0.188
13,GGTGTCTA,0.0529
14,AAGTAAAT,0.214
15,ACCACCGA,-0.145
16,CTCATATA,-0.0189
17,ACAACCAG,0.0122
18,GACATCAC,0.431
19,CGCCTTAC,0.163
20,ATCAATGA,0.35
21,GTCTAGAC,-0.0977
22,ACGTAACG,0.39
23,GAGATTAA,0.0823
24,AAGTTCAC,-0.0134
25,GCTTCCTA,-0.0171

row,Sequence,PBM E-score
1,ATCATACG,0.308
2,AAGTACCC,-0.275
3,GTGATGAA,0.154
4,TATCATCA,0.341
5,CAAATAAC,0.37
6,GTGTCAAC,0.0573
7,AGGTCACA,-0.0345
8,CCTTCGAG,-0.21
9,AAATAAAT,0.371
10,AGGCTAAC,-0.114
11,CTAATGAC,0.252
12,CTTATAAA,0.138
13,AAATGTCA,0.216
14,AGCGCCGG,-0.102
15,TACCCGAA,-0.133
16,ATAATATC,0.219
17,AGGGCGCA,-0.0682
18,GGTCAACA,-0.0567
19,ACCTTTTC,-0.133
20,AGGTCACT,-0.0496
21,CGATTACA,0.13
22,TATTACGA,0.283
23,CTAAAGGC,0.0355
24,AAGCTTGA,-0.0535
25,CATATTAA,0.234

row,Sequence,PBM E-score
1,ACCTAGTA,-0.284
2,ATATGCAC,0.0769
3,ATACGTCC,0.061
4,AACGTCCC,-0.173
5,ATATGATC,0.234
6,CCGGTAGA,-0.132
7,CTAATTAC,0.243
8,CTTCTTCC,-0.212
9,AAAGGGGC,-0.196
10,ACGTCACC,0.496
11,AGAGATCA,-0.0737
12,TAGTCACA,0.0725
13,CAACGTAG,0.0788
14,GTCTCTTA,-0.00905
15,AGATTACC,0.144
16,ACCGCAGG,-0.104
17,AGGGAAGG,-0.28
18,GAGTGACA,0.287
19,ACCGACGG,-0.0433
20,AGCTGACT,-0.0426
21,GAGATGCA,-0.071
22,AGTCATTC,0.0571
23,CGTCAACC,0.377
24,GCGTCAGA,0.313
25,CGATGACC,0.0541

row,Sequence,PBM E-score
1,CCAAAGCC,-0.0189
2,GTCATAGA,0.411
3,GAGCAGGA,-0.154
4,CGTCAGAC,0.287
5,ATTACGTC,0.485
6,AATTACAC,0.116
7,CATGCGGC,0.33
8,ATGACTCA,0.309
9,AAATAAAA,0.186
10,ATGACCTA,0.346
11,AATATTGC,0.257
12,GAACCGCC,-0.092
13,AGTATATC,0.0089
14,GAAATCCC,-0.101
15,ATTCGTCG,0.0126
16,AATGACGC,0.453
17,AAGTACCT,-0.196
18,GCTGTCAC,0.0464
19,ACATTGCA,-0.0281
20,AAATATCA,0.139
21,GTAATTAA,0.188
22,CTGGACTA,-0.267
23,CATGACAC,0.328
24,CTCACGGC,0.105
25,CATATCCC,0.0321

row,Sequence,PBM E-score
1,GAAACGCA,0.172
2,CAGCAGTC,-0.258
3,CGGAGAGC,-0.0924
4,AAGCCTTA,-0.0547
5,CAGTGACG,0.435
6,AATTTATC,0.312
7,CTGACGAA,0.29
8,ATAATATG,0.273
9,CCGTAAGA,-0.0536
10,CAGGGCCC,-0.335
11,CGATATCA,0.145
12,CGTGACGC,0.436
13,AGCTTCGC,-0.134
14,GTAATCAA,0.313
15,GAACGTAA,0.277
16,TGCCATAA,0.00753
17,CAAAGGTG,-0.0715
18,AAGAAAGT,0.153
19,CAAGGCGG,0.00218
20,GTGGTGAA,-0.0462
21,AGTAACTG,0.00693
22,ACTTAACT,0.0697
23,ACGGATTC,0.0332
24,AAATCATA,0.275
25,AGTATGTC,0.155

row,Sequence,PBM E-score
1,TAGCGTCA,0.399
2,GGGACGTA,0.0851
3,CATGTCAG,0.144
4,GGGTTAAA,-0.06
5,CTATATTA,0.333
6,GGGATTTA,0.00892
7,ACTGATAT,0.109
8,CTGACCTC,0.0456
9,ATAATAAA,0.325
10,AGACGTAC,-0.0375
11,AAATTCGT,0.306
12,GTGCCGTA,0.389
13,CGCTGACA,0.166
14,AAGTAACG,0.0219
15,CCAGCTCC,-0.29
16,CAACCAAG,0.0364
17,ATCATAGA,0.246
18,CTATGACA,0.264
19,CACATCAG,-0.0727
20,AATAATGT,0.181
21,TACACAAA,0.311
22,GGAAGAGA,-0.106
23,GGATATAA,0.236
24,ACTTTAAT,0.107
25,AAAATAAT,0.302

row,Sequence,PBM E-score
1,CGCCGCGC,0.357
2,AAGGCGTA,0.0577
3,ATTTGTTA,0.22
4,CAGGTTAG,-0.116
5,CTCGGTTA,0.0295
6,CTTATTAA,0.141
7,GATAATAA,0.098
8,GAAGAACC,-0.119
9,ATTTTATG,0.248
10,AATTATGT,0.304
11,AAACCCGT,0.0445
12,CTGATGAC,0.292
13,CCGCCGCA,0.0944
14,GCCGTGAC,0.341
15,AGGATGTG,-0.232
16,AATACGGT,-0.0647
17,AATATAAT,0.156
18,CGGCGCCG,0.384
19,GCGTTATA,0.0248
20,AGCTATCG,-0.106
21,CAAACTAG,-0.195
22,GCGTTAAA,-0.0116
23,CAATGCCA,-0.0721
24,AGTACGTG,-0.125
25,CGTATTGC,0.0567

row,Sequence,PBM E-score
1,GAGCCTGC,-0.173
2,TAATATTA,0.391
3,CTTGATGA,0.24
4,ACAAGATA,0.0758
5,CTTCCCGA,-0.0284
6,ATGGAAAT,0.122
7,CAAAAGAA,0.239
8,GAAAAGCA,-0.0869
9,TCATTACA,0.368
10,CGAGGACG,-0.269
11,GCGTATTA,0.0768
12,CAGGGAAG,-0.244
13,GGATCTAA,-0.0815
14,CAGACGTA,0.0968
15,AGACCTAC,-0.227
16,TCACAGAA,0.133
17,CATAGAGG,-0.0937
18,ACCTTTGC,-0.095
19,ATGTGACC,0.0452
20,GTTGCGTA,0.264
21,ATTGCGTA,0.415
22,ATAATGTA,0.203
23,GTCACCGA,0.426
24,GATGAGAC,0.0611
25,GTGCGGAA,-0.0138

row,Sequence,PBM E-score
1,CATCGTAG,0.00214
2,AAACTGAT,0.0925
3,CTTATGAA,0.052
4,GGGTGTAC,-0.185
5,CGTCGTCA,0.258
6,ACTGACGC,0.243
7,CACGTCTC,-0.097
8,GTCATCGA,0.348
9,AGGACGCA,-0.209
10,TGACAAAA,0.337
11,GTCATCAA,0.385
12,AAAGGCAC,0.189
13,AACAATAA,0.204
14,AAGGAGAG,-0.258
15,TGGATCAA,0.125
16,AATAATAG,0.209
17,GTGTAATA,0.214
18,AATTTATA,0.263
19,GTGATAAA,0.201
20,AGCTCATA,0.124
21,CCTAATAA,0.00168
22,CAATAAGA,0.181
23,ACGTCAGT,0.472
24,AATGACGT,0.495
25,ATTTATTA,0.357

row,Sequence,PBM E-score
1,CGAAGTTA,0.11
2,GATGCACC,-0.163
3,GGCACCAC,-0.1
4,GACACCAC,-0.0664
5,CTTCGTCA,0.336
6,AGTGCGTC,0.104
7,AACCTAAT,-0.0438
8,AATATGTG,0.25
9,CGCGCCGA,0.137
10,CATCGCAG,-0.135
11,AGACGAAA,0.134
12,ACGACCGT,-0.238
13,GCGTCAAA,0.151
14,TCACGCAA,0.375
15,CAATGACA,0.341
16,AAGTCAGT,0.0407
17,GAGGTGAA,-0.0049
18,GGAGCAGA,-0.114
19,GAGCGTCA,0.271
20,ATACGGTG,0.104
21,CCGATAGA,-0.124
22,GCATAACA,0.124
23,GGGAGTAC,-0.226
24,ATCGGAGA,-0.197
25,ACGTGCAG,0.0472

row,Sequence,PBM E-score
1,AACAATAC,0.156
2,CGCGCCGC,0.326
3,TGATGTAA,0.488
4,ATAATAAT,0.238
5,ATTTTCTG,0.115
6,CTTAGCAA,-0.0618
7,CCGTCAAC,0.0147
8,ATATATAC,0.281
9,GATAATCA,0.131
10,CTAGTTCC,0.0382
11,GATGATTA,0.2
12,ATCATTGA,0.306
13,ATGTAACG,0.235
14,ATTACGGC,0.266
15,CAAAAGCA,-0.0642
16,GCCGCACC,0.226
17,AACAGAGG,-0.0721
18,ATGGCCCA,-0.0308
19,CAGCGTCA,0.279
20,CAGATACG,0.0888
21,ACTGGGGG,-0.426
22,ACACGTAA,0.366
23,AGTCTAGA,-0.124
24,ACGTATGC,0.32
25,ATTGATTC,0.178

row,Sequence,PBM E-score
1,CGACCCCG,-0.235
2,ACAAAAAC,0.104
3,GTAATCTA,0.345
4,CCAAACCC,-0.126
5,TAGTACAA,-0.00017
6,CGGCACGC,0.0275
7,ACCGAGGG,-0.446
8,ATATGATA,0.296
9,AGCAAGCA,-0.252
10,AGTTGACG,0.324
11,GGGCTCAA,-0.174
12,AGAAATTG,0.27
13,ATCGGCAT,0.23
14,CTAGCTAG,-0.074
15,GCTCCGAA,-0.0443
16,AGCGTCAC,0.332
17,GTACGTAC,0.0996
18,AAAAATAA,0.292
19,AACCATCC,-0.0939
20,CGCGGCAA,0.134
21,AATGGTGA,0.184
22,GGAGACGA,-0.0641
23,AACGTCCA,0.0436
24,ACGTCAGC,0.482
25,GTGACATA,0.471

row,Sequence,PBM E-score
1,AACGTTGC,-0.0467
2,GGTTTTGA,0.105
3,GTATGTTA,0.182
4,CAACGCCG,0.191
5,CGATATAA,0.225
6,ATAAGAAC,0.248
7,ATGAAATC,0.314
8,ATAATGAG,0.0695
9,GCGTCATA,0.463
10,GACGTAAA,0.374
11,TCTGTCAA,0.111
12,GTGCCGCA,0.362
13,GTCACTTA,0.331
14,CTCATTAC,0.25
15,CCGTACCG,-0.0599
16,TTACGTAA,0.493
17,ACCAGGTC,-0.218
18,CCGGTGAC,0.335
19,GTGCCGGA,-0.104
20,GGATGTCA,0.277
21,ACGTAGCC,-0.0377
22,CGCATACC,0.117
23,CAGATTGC,-0.0228
24,AGGAGCGG,-0.207
25,CAATATAG,0.0707

row,Sequence,PBM E-score
1,CTGCCGTA,0.0163
2,AGTGTGCC,-0.088
3,ATGTAAGA,0.339
4,GGATTGCA,0.0154
5,CCCAGGAA,-0.176
6,CAGACAGG,-0.15
7,AGCTGAGA,-0.101
8,ATTATGTC,0.359
9,AGACGTTA,0.0355
10,GATCACTA,0.0963
11,ACTGACGG,0.105
12,ATATGACG,0.472
13,GGATATCA,-0.0151
14,GATAAGAA,0.291
15,GGTGGAGA,-0.338
16,CAATACAA,0.15
17,ATTTTAAA,0.308
18,AATGCCGA,0.041
19,CATGACTC,0.0297
20,GCGCCGAA,0.132

# Source: the supplement of paper PMC3334620
